From PubChem BioAssay
Active and inactive are the calls of the source.

How the values were obtained:
[1] = target: NADPH oxidase 5 (Homo sapiens) (UniProt Q96PH1); assay: compounds shifting NOX5 Amplex Red fluorescence – cell-based, HEK293-NOX5, NOX inhibitor project, primary screen (AID 1161); conditions: HEK293-NOX5, ionomycin, 45 min, higher = more signal
[2] = compound effects on lung adenocarcinoma cell viability – A549, calcein-AM fluorescence, 48 h, basal, profiling panel (AID 1162); conditions: higher = more signal; further: test concentration not given here
[3] = compound effects on differentiated 3T3-L1 adipocyte viability – cell-based, 3T3-L1 adipocytes, calcein-AM fluorescence, 48 h, basal, profiling panel (AID 1163); conditions: 3T3-L1 adipocytes viability, higher = more signal; further: test concentration not given here
[4] = compound effects on hepatocellular carcinoma cell viability – HepG2, calcein-AM fluorescence, 48 h, basal, profiling panel (AID 1164); conditions: higher = more signal; further: test concentration not given here
[5] = compound effects on multiple myeloma cell viability – MM1S, calcein-AM fluorescence, 48 h, basal, profiling panel (AID 1165); conditions: higher = more signal; further: test concentration not given here
[6] = calcein-AM signal in unstimulated myeloma cells – cell-based, calcein-AM fluorescence, 48 h, PK04 Diversity Set, profiling panel (AID 1166); conditions: RPMI8226 myeloma viability, higher = more signal;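 further: cells grown under basal conditions without added stimulus; test concentration not given here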
[7] = JC-1 mitochondrial signal, unstimulated HepG2 cells – cell-based, JC-1 fluorescence, 24 h, 100 nL compound, profiling panel (AID 1167); conditions: HepG2 mitochondrial potential, higher = more signal; further: test concentration not given here
[8] = JC-1 mitochondrial signal, unstimulated adipocytes – cell-based, JC-1 fluorescence, 3T3-L1 adipocytes, 24 h, 100 nL compound, profiling panel (AID 1168); conditions: JC-1 mitochondrial fluorescence, higher = more signal, called active from +8 up or from −8 down; further: test concentration not given here
[9] = JC-1 mitochondrial signal, unstimulated myeloma cells – cell-based, JC-1 fluorescence, RPMI8226, 24 h, 100 nL compound, profiling panel (AID 1169); conditions: JC-1 mitochondrial potential fluorescence, higher = more signal; further: test concentration not given here
[10] = JC-1 mitochondrial signal, unstimulated MM1S myeloma – cell-based, JC-1 fluorescence, 24 h, 100 nL compound, profiling panel (AID 1170); conditions: MM1S mitochondrial potential, higher = more signal; further: test concentration not given here
[11] = resazurin metabolic signal in A549 cells – cell-based, resazurin fluorescence, 24 h, PK04 Diversity Set, profiling panel (AID 1171); conditions: A549 viability, higher = more signal, called active from +8 up or from −8 down; further: test concentration not given here
[12] = resazurin metabolic signal in HepG2 cells – cell-based, resazurin fluorescence, 24 h, PK04 Diversity Set, profiling panel (AID 1172); conditions: HepG2 viability, higher = more signal; further: test concentration not given here
[13] = budding yeast growth changes without added modifier – OD600, strain BY4716, 24 h, basal condition, primary screen (AID 1173); conditions: S. cerevisiae BY4716 growth, OD600, 24 h; higher = more signal, called active from +8 up or from −8 down
[14] = viability profiling in MM1S myeloma cells – cell-based, resazurin fluorescence, basal, 24 h, PK04 Diversity Set, profiling panel (AID 1174); conditions: higher = more signal, called active from +8 up or from −8 down; further: test concentration not given here
[15] = target: Dihydroorotate dehydrogenase (quinone), mitochondrial (Plasmodium falciparum (isolate 3D7)) (UniProt Q08210); assay: inhibition of P. falciparum DHODH – biochemical, C-terminal His tag, absorbance 600 nm, primary screen (AID 1175); conditions: PfDHODH enzyme, DCIP absorbance 600 nm; higher = more signal, called active from +8 up or from −8 down;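 further: recombinant parasite enzyme with a five histidine tag at its C terminus; test concentration not given here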
[16] = growth modulation of vineyard yeast isolate – strain RM11-1a, OD600, basal, 24 h, primary screen (AID 1177);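 further: cultures grown under basal conditions with no added stressor; test concentration not given here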; conditions: S. cerevisiae RM11-1a growth, OD600, 24 h; higher = more signal, called active from +8 up or from −8 down
[17] = growth of efflux-deficient E. coli DRC39 – strain DRC39, OD650, 24 h, E. coli filamentation inducers, primary screen (AID 1178);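 further: growth measured as culture turbidity by optical density at 650 nm; test concentration not given here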; conditions: E. coli DRC39 acrAB, higher = more signal, called active from +8 up or from −8 down
[18] = growth of efflux-deficient E. coli DRC39 – strain DRC39, OD650, 48 h, E. coli filamentation inducers, primary screen (AID 1179);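 further: screen aims at cell division blockers that make cells filament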; conditions: E. coli DRC39 delta-acrAB growth, higher = more signal, called active from +8 up or from −8 down
[19] = viability profiling in RPMI8226 myeloma cells – cell-based, resazurin fluorescence, basal, 24 h, PK04 Diversity Set, profiling panel (AID 1180); conditions: higher = more signal;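 further: RPMI8826 multiple myeloma cell line at 5000 cells per well; test concentration not given here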
[20] = target: E3 ubiquitin-protein ligase XIAP (Homo sapiens) (UniProt P98170); assay: small molecules binding XIAP protein – biophysical, small-molecule microarray, fluorescence 635 nm, primary screen (AID 1181); conditions: higher = more signal;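 further: score merges 667 nm emission and signal to noise over triplicate slides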
Sequence of E3 ubiquitin-protein ligase XIAP (Homo sapiens) (P98170 whole entry, looked up): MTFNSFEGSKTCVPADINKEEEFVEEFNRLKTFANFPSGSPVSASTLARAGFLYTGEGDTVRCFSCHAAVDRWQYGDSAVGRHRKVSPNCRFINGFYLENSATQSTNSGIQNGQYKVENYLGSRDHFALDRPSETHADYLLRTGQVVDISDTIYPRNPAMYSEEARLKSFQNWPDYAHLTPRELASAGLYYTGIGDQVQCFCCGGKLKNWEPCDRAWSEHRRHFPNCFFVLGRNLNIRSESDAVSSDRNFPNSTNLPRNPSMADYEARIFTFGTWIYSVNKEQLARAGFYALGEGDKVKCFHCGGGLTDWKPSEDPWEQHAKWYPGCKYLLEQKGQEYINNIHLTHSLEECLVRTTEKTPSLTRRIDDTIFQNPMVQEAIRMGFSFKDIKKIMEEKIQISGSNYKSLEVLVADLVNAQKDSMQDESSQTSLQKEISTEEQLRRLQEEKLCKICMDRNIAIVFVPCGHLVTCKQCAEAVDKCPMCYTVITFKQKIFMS

Sequence of NADPH oxidase 5 (Homo sapiens) (Q96PH1 whole entry, looked up): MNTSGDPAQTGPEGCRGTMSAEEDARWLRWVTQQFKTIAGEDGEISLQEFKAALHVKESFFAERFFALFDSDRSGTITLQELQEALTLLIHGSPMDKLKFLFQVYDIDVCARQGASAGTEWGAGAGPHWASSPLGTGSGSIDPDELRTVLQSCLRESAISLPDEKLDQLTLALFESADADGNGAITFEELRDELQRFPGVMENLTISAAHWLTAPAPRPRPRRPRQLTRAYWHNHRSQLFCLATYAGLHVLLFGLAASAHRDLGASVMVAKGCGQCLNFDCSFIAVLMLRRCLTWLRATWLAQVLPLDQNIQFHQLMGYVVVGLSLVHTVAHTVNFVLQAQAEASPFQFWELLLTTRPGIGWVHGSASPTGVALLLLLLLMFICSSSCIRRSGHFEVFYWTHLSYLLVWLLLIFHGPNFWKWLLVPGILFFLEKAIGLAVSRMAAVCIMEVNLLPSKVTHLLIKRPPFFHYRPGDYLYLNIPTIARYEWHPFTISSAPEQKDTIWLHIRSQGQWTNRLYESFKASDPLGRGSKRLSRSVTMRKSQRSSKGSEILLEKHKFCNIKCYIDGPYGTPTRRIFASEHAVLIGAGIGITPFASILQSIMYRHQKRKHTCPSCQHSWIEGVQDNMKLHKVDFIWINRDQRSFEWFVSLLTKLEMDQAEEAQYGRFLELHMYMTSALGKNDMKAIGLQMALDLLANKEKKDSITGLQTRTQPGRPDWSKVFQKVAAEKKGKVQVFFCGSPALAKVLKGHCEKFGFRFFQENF
Sequence of Dihydroorotate dehydrogenase (quinone), mitochondrial (Plasmodium falciparum (isolate 3D7)) (Q08210 whole entry, looked up): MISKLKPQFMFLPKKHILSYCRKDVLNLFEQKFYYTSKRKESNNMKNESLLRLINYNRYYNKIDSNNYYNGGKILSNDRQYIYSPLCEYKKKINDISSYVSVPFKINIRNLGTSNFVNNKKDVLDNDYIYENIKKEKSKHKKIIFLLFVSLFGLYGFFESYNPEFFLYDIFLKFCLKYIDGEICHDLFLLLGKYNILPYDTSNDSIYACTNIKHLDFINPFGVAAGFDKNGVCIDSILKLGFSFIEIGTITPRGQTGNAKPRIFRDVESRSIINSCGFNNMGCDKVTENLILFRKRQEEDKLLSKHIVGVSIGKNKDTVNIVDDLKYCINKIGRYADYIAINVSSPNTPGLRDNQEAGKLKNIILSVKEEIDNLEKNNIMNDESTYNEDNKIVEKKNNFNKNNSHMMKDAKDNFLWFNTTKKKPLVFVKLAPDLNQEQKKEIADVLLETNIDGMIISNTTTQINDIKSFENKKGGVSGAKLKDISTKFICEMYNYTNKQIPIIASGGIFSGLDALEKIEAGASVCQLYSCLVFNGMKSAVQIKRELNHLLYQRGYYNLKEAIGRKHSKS

Compound	z-score [1]	z-score [2]	z-score [3]	z-score [4]	z-score [5]	z-score [6]	z-score [7]	z-score [8]	z-score [9]	z-score [10]	z-score [11]	z-score [12]	z-score [13]	z-score [14]	composite z-score [15]	z-score [16]	z-score [17]	z-score [18]	z-score [19]	composite z-score [20]
COc1c(C)cc(-c2cc3c(c(CCc4ccccc4)n2)[Si](C(C)C)(C(C)C)OC3)cc1C	-0.11	0.483	1.27	-0.277	-1.5	0.0965	-2.26e-05	0.334 (inactive)	0.667	0.168	1.38 (inactive)	1.64	-0.966 (inactive)	1.93 (inactive)	-0.545 (inactive)	-1.43 (inactive)	1.75 (inactive)	1.08 (inactive)	1.37	-0.172
COc1ccc([Si](C)(C)[C@@H]2[C@@H](CC(=O)N3CCC[C@H]3CO)O[C@]3(C(=O)N(Cc4ccc(I)cc4)c4ccccc43)[C@H]2C)cc1	4	-0.298	2.59	-2.95	-2.58	-4.35	2.47	1.67 (inactive)	-1.04	-0.818	-2.59 (inactive)	-1.37	-1.91 (inactive)	-2.56 (inactive)	0.413 (inactive)	-0.289 (inactive)	1.66 (inactive)	0.78 (inactive)	-2.59	0.0368
CC(C)C(CO)N1C(=O)[C@@H]2C3C(=O)OCCC/C=C\[C@H]3OC23C=CCN(C(C)C)C(=O)[C@@H]13 (stereo not given in full)	1.56	0.136	0.492	-0.345	0.239	-0.0156	0.271	-0.0599 (inactive)	-0.524	1.05	0.735 (inactive)	0.997	-0.953 (inactive)	0.814 (inactive)	-0.848 (inactive)	-1.36 (inactive)	1.66 (inactive)	1.26 (inactive)	1.53	-0.269
C[N+](C)(C)CCCC[C@@H]1NC(=O)[C@@H]2C[C@H](C(=O)NCCCCCNC(=O)CS)[C@H](c3ccc(O)cc3)N2C1=O	2.12	-0.215	1.09	-0.792	-0.982	0.027	2	0.385 (inactive)	0.289	-0.336	1.09 (inactive)	-0.122	-1.15 (inactive)	0.941 (inactive)	-1.15 (inactive)	-1.36 (inactive)	0.513 (inactive)	0.355 (inactive)	1.55	0.0471
[N-]=[N+]=NCc1ccccc1C[C@@]1(C(=O)O)N=C(c2ccc(OCCCO)cc2)O[C@@H]1c1ccccc1	1.48	0.349	0.298	-0.187	-0.139	0.0527	-0.586	0.493 (inactive)	-0.497	0.394	0.946 (inactive)	0.458	-3.34 (inactive)	0.954 (inactive)	0.0567 (inactive)	-1.01 (inactive)	2.63 (inactive)	1.26 (inactive)	0.903	0.188
CC(=O)OC(C/C=C\B1OC(C)(C)C(C)(C)O1)c1ccccc1 (stereo not given)	-2.94	2.43	0.554	0.467	0.345	0.0422	2.03	2.31 (inactive)	-0.457	0.962	0.273 (inactive)	0.518	-2.1 (inactive)	1.14 (inactive)	0.339 (inactive)	-4.44 (inactive)	1.5 (inactive)	0.57 (inactive)	0.157	-0.0256
C=CCC(OC(C)=O)[C@@H]1[C@@H](N(Cc2ccc(-c3cccc(C(F)(F)F)c3)o2)C(=O)c2ccc(-c3ccccc3)cc2)c2cc(OCCCO)ccc2N1C(=O)Cc1ccc(OC)cc1 (stereo not given in full)	2.21	0.161	0.935	1.29	1.18	0.72	3.72	0.0243 (inactive)	-0.598	1.36	0.797 (inactive)	0.421	0.0438 (inactive)	1.29 (inactive)	0.0258 (inactive)	-0.93 (inactive)	1.98 (inactive)	1.21 (inactive)	1.32	-0.0525
CCOC(=O)C[C@H]1[C@H](OC(=O)c2ccc(-c3ccccc3)cc2)[C@@H](NC(=O)c2ccccc2)c2cc(OCCCO)ccc2N1C(=O)c1ccccc1	3.5	0.769	1.54	-0.159	1.11	-0.132	3.28	0.318 (inactive)	0.709	1.38	-0.325 (inactive)	0.643	-1.34 (inactive)	1.83 (inactive)	0.594 (inactive)	-1.37 (inactive)	1.76 (inactive)	1 (inactive)	0.815	-0.0351
CN1C=C(C(=O)OCCS(C)(=O)=O)C(C(=O)OCCS(C)(=O)=O)=CC(CCCO)=CC1c1cccs1 (stereo not given)	0.0246	2.6	0.778	0.615	0.175	-0.249	1.9	1.93 (inactive)	0.0813	0.885	0.776 (inactive)	0.666	-3.06 (inactive)	1.07 (inactive)	-4.08 (inactive)	-1.01 (inactive)	1.26 (inactive)	0.676 (inactive)	0.602	0.0374
COC(=O)C(CC#Cc1ccc2c(c1)[C@]1(C(=O)N2)[C@H](C(=O)O)[C@H]2C(=O)O[C@H](c3ccccc3)[C@H](c3ccccc3)N2[C@@H]1c1ccc(OCCO)cc1)C(=O)OC	0.396	2.54	0.313	1.27	-2.5	-3.54	-0.532	0.587 (inactive)	-0.746	0.171	0.7 (inactive)	0.821	-0.842 (inactive)	1.22 (inactive)	-15.4 (active)	0.338 (inactive)	1.6 (inactive)	1.72 (inactive)	-2.37	-0.207
CC(C)C[C@@H]1NC(=O)[C@@]23C(=O)N[C@@H](Cc4ccccc4)C2[C@H](C)[C@@]2(C)O[C@H]2C3/C=C/CC/C=C/CNC(=O)[C@@H](C)NC1=O (stereo not given in full)	-0.181	0.421	1.98	-0.309	0.827	-0.386	1.82	0.918 (inactive)	-0.205	2.11	-0.613 (inactive)	-0.589	-1.92 (inactive)	0.603 (inactive)	0.596 (inactive)	-0.209 (inactive)	2.5 (inactive)	1.34 (inactive)	0.866	-0.227
CCCCCCC#C[Si](O[C@H](c1ccccc1)c1cn(Cc2ccccc2)nn1)(C(C)C)C(C)C	-1.87	1.68	0.28	-0.316	0.163	0.0412	6.57	2.09 (inactive)	0.548	-0.198	4.71 (inactive)	2.52	-0.382 (inactive)	2.12 (inactive)	0.337 (inactive)	-0.486 (inactive)	2.12 (inactive)	1.36 (inactive)	2.68	-0.0368
O=C(O)[C@H]1C[C@H]2C(=O)N[C@@H](Cc3ccccc3)C(=O)N2[C@H]1c1ccc(O)cc1	2.01	-0.315	0.691	-0.142	0.41	0.0405	1.29	-0.176 (inactive)	-0.865	-0.269	0.715 (inactive)	0.833	-0.145 (inactive)	0.635 (inactive)	-0.426 (inactive)	-0.44 (inactive)	0.431 (inactive)	0.361 (inactive)	1.04	0.117
CC(C)CCC[C@@H](C)[C@H]1CC[C@@]2(C)C3=C(CC[C@]12C)[C@@]1(C)CC[C@H](OC(=O)CCl)C(C)(C)C1CC3 (stereo not given in full)	0.517	1.98	0.155	1.17	0.405	0.895	1.58	-0.207 (inactive)	-0.493	1.07	0.96 (inactive)	1.16	-0.795 (inactive)	0.33 (inactive)	0.141 (inactive)	-0.249 (inactive)	2.93 (inactive)	1.59 (inactive)	0.444	0.106
COCCOC(=O)N1C(=O)[C@@]2(c3cc(C#CC4(O)CCCCCC4)ccc31)[C@H](c1ccc(O)cc1)N1[C@H](c3ccccc3)[C@H](c3ccccc3)OC(=O)[C@H]1[C@@H]2C(N)=O	1.29	0.0692	1.46	0.638	-2.22	-4.23	-1.6	-0.385 (inactive)	-0.735	0.246	0.928 (inactive)	0.228	-1.38 (inactive)	0.951 (inactive)	0.194 (inactive)	-0.95 (inactive)	0.158 (inactive)	0.155 (inactive)	0.778	0.166
